# Where a chain is given by its changes, count along the chain named.
# How the values were obtained:
# Experiment in all cases: PBM; 200 nM protein, PBS
# Settings in all cases: dsDNA, one strand shown
# SHOX [1] = target: SHOX (Homo sapiens, UniProt O15266 103-189)
# MSX2 [2] = target: MSX2 (Homo sapiens, UniProt P35548 130-214, R199I)
# SHOX [3] = target: SHOX (Homo sapiens, UniProt O15266 103-189, R173C)
# MSX2 [4] = target: MSX2 (Homo sapiens, UniProt P35548 130-214)
# MSX2 [5] = target: MSX2 (Homo sapiens, UniProt P35548 130-214, F161Y)
# MSX2 (Homo sapiens, UniProt P35548 130-214, F161Y), sequence (P35548 130-214 F161Y): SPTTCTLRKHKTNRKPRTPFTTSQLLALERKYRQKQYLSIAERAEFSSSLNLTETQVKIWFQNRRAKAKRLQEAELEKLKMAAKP
# PAX4 [6] = target: T1, PAX4 (Homo sapiens, UniProt O43316 9-242, R200K)
# T1 sequence: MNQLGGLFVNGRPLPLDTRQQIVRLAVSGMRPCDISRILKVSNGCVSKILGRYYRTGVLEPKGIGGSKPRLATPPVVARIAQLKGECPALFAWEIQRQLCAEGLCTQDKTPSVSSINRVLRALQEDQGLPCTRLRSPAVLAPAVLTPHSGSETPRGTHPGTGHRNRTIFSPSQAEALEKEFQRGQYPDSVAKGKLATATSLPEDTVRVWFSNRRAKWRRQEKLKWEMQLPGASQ
# PAX4 [7] = target: T2, PAX4 (Homo sapiens, UniProt O43316 9-242)
# T2 sequence: T1 sequence with K192R
# PAX4 [8] = target: T3, PAX4 (Homo sapiens, UniProt O43316 9-242, R200Q)
# T3 sequence: T1 sequence with K192Q
# PAX4 [9] = target: T4, PAX4 (Homo sapiens, UniProt O43316 9-242, F177V)
# T4 sequence: T1 sequence with F169V, K192R
# PAX4 [10] = target: T5, PAX4 (Homo sapiens, UniProt O43316 9-242, F177Y)
# T5 sequence: T1 sequence with F169Y, K192R
# PAX4 [11] = target: T6, PAX4 (Homo sapiens, UniProt O43316 9-242, R227W)
# T6 sequence: T1 sequence with K192R, R219W
# PITX2 = PITX2 (Homo sapiens, UniProt Q99697 72-157)
# HOXC10 [12] = target: HOXC10 (Homo sapiens, UniProt Q9NYD6 254-340)
# HOXC10 (Homo sapiens, UniProt Q9NYD6 254-340), sequence (Q9NYD6 254-340): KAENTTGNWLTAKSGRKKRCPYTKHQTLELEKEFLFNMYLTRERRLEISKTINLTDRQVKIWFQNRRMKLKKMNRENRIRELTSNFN
# HOXC10 [13] = target: HOXC10 (Homo sapiens, UniProt Q9NYD6 254-340, K271E)
# HOXC10 (Homo sapiens, UniProt Q9NYD6 254-340, K271E), sequence (Q9NYD6 254-340 K271E): as the sequence (Q9NYD6 254-340) above, with K18E counted along it
# SHOX (Homo sapiens, UniProt O15266 103-189), sequence (O15266 103-189): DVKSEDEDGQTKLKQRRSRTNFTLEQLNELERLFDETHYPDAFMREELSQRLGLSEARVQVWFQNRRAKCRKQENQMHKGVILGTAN
# SHOX (Homo sapiens, UniProt O15266 103-189, R173C), sequence (O15266 103-189 R173C): as the sequence (O15266 103-189) above, with R71C counted along it
# MSX2 (Homo sapiens, UniProt P35548 130-214), sequence (P35548 130-214): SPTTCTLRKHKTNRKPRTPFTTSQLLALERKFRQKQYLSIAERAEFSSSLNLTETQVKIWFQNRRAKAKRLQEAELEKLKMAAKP
# MSX2 (Homo sapiens, UniProt P35548 130-214, R199I), sequence (P35548 130-214 R199I): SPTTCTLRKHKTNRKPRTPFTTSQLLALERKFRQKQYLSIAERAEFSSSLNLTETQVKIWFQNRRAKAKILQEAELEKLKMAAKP
sequence,measurement,setting,value
GCGCCAGC,binding signal,SHOX [1],"7.13 upbm affinity estimate (log intensity, higher = more binding, comparable within an allelic series)"
same,binding signal,MSX2 [2],"9.22 upbm affinity estimate (log intensity, higher = more binding, comparable within an allelic series)"
same,binding signal,SHOX [3],"6.97 upbm affinity estimate (log intensity, higher = more binding, comparable within an allelic series)"
same,binding signal,MSX2 [4],"9.48 upbm affinity estimate (log intensity, higher = more binding, comparable within an allelic series)"
same,binding signal,MSX2 [5],"9.39 upbm affinity estimate (log intensity, higher = more binding, comparable within an allelic series)"
GGGAACCC,binding signal,SHOX [1],"7.2 upbm affinity estimate (log intensity, higher = more binding, comparable within an allelic series)"
same,binding signal,PAX4 [6],"9.42 upbm affinity estimate (log intensity, higher = more binding, comparable within an allelic series)"
same,binding signal,PAX4 [7],"9.42 upbm affinity estimate (log intensity, higher = more binding, comparable within an allelic series)"
same,binding signal,PAX4 [8],"9.62 upbm affinity estimate (log intensity, higher = more binding, comparable within an allelic series)"
same,binding signal,SHOX [3],"7.06 upbm affinity estimate (log intensity, higher = more binding, comparable within an allelic series)"
same,binding signal,PAX4 [9],"9.39 upbm affinity estimate (log intensity, higher = more binding, comparable within an allelic series)"
same,binding signal,PAX4 [10],"9.36 upbm affinity estimate (log intensity, higher = more binding, comparable within an allelic series)"
same,binding signal,PAX4 [11],"9.48 upbm affinity estimate (log intensity, higher = more binding, comparable within an allelic series)"
CAGCGCAG,binding signal,SHOX [1],"7.11 upbm affinity estimate (log intensity, higher = more binding, comparable within an allelic series)"
same,binding signal,PAX4 [6],"9.32 upbm affinity estimate (log intensity, higher = more binding, comparable within an allelic series)"
same,binding signal,PAX4 [7],"9.29 upbm affinity estimate (log intensity, higher = more binding, comparable within an allelic series)"
same,binding signal,PAX4 [8],"9.39 upbm affinity estimate (log intensity, higher = more binding, comparable within an allelic series)"
same,binding signal,PITX2,"8.17 upbm affinity estimate (log intensity, higher = more binding, comparable within an allelic series)"
same,binding signal,SHOX [3],"7.22 upbm affinity estimate (log intensity, higher = more binding, comparable within an allelic series)"
same,binding signal,PAX4 [9],"9.38 upbm affinity estimate (log intensity, higher = more binding, comparable within an allelic series)"
same,binding signal,PAX4 [10],"9.36 upbm affinity estimate (log intensity, higher = more binding, comparable within an allelic series)"
same,binding signal,PAX4 [11],"9.48 upbm affinity estimate (log intensity, higher = more binding, comparable within an allelic series)"
GGCGCGAA,binding signal,SHOX [1],"7.15 upbm affinity estimate (log intensity, higher = more binding, comparable within an allelic series)"
same,binding signal,HOXC10 [12],"10.1 upbm affinity estimate (log intensity, higher = more binding, comparable within an allelic series)"
same,binding signal,SHOX [3],"7.19 upbm affinity estimate (log intensity, higher = more binding, comparable within an allelic series)"
same,binding signal,HOXC10 [13],"10.1 upbm affinity estimate (log intensity, higher = more binding, comparable within an allelic series)"
